Source: PubChem (Broad Institute)
Tg IFNy HTS: blocks Toxoplasma gondii growth in the presence of IFN-gamma. Toxoplasma gondii growth in IFN-gamma-treated host cells; stronger effect = lower value. activity change, negative = inhibition, % (concentration not given with the values). 69,000 tested, 3.8% active. AID 1259416; in the data active = activity change below about -70%, passing the limit was not always enough;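 note: host cells are HeLa cells infected with Toxoplasma gondii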
Numbers without * were called inactive; i = inactive; ! = repeats disagree. This is one part of a sample in which hits are shown more often than they occur.

SMILES	Tg IFNy HTS
COCCN1CCN(C(=O)C2CC=CC2)Cc2cccnc21	-37.7
CCOC(=O)c1nc(N(C)c2ccccc2C)c2ccccc2n1	-17.7
CCn1cc(CN2CCN(CC(=O)N(C)C3CCS(=O)(=O)C3)CC2)c(C)n1 (stereo unspecified)	8.0
COc1ccc(-c2nc(NCCN3CCOCC3)c3ccccc3n2)cc1	-57.8
O=C(c1ccc(N2CCNCC2)nc1)N1CCC(CCc2ccccc2)CC1	-53.1
CCc1ccc(S(=O)(=O)c2cnc(N3CCC(C(N)=O)(N4CCCCC4)CC3)nc2N)cc1	-78.4*
Cc1nc(-c2ccc(NS(=O)(=O)c3ccc(OC(F)(F)F)cc3)cc2)cs1	12.8
Cc1nnc2n1CC(c1cccc(C(=O)Nc3ncc(Cc4ccccc4F)s3)c1)CC2 (stereo unspecified)	-48.4
C/C(=C\c1ccco1)CN1C[C@H](N(C)C)C[C@H]1CO	5.9
Cc1cc(C)n(CCC2CC(=O)Nc3n[nH]c(-c4cccs4)c32)n1 (stereo unspecified)	-6.2
COc1cccc(-n2c(=O)c(C(=O)Nc3ccccc3Cl)c(O)c3cccnc32)c1	65.1
CN(CCc1ccccc1)Cc1cc2n(n1)CCCNC2	-5.4
Cc1ccc(C2c3[nH]c4ccccc4c3CCN2C(=O)c2cc3ccccc3[nH]2)cc1 (stereo unspecified)	-78.7*
CNC(=O)c1cc2c(nc1NCC(C)C)CCN(C(=O)Nc1ccccc1)CC2	5.6
CCn1cc(CN2CCN(C(=O)C3(c4ccc(Cl)cc4)CCOCC3)CC2)cn1	6.0
Cc1cc(C)n(Cc2nc(-c3ccc(NC(=O)COc4ccccc4)cc3)oc2C)n1	-1.9
CN(C)C(=O)N1CCC2(CC1)CC1(CCN(S(=O)(=O)C3CC3)CC1)N(C)C2=O	-32.1
CCOC(=O)N1CCC(NC(=O)c2ccccc2C2CCNC2)CC1 (stereo unspecified)	4.7
O=C(O)CCNC(=O)c1ccccc1	11.2
Cc1cc(C)cc(NC(=S)Nc2ccc(Oc3ccc(OC(F)(F)F)cc3)cc2)c1	-105.5*
C#C[C@]1(O)CCC2C3CCC4=Cc5oncc5C[C@]4(C)C3CC[C@@]21C (stereo partly specified)	-73.7*!
COc1ccc(NC(=O)c2cccc(CN3CCCC(O)C3)c2)cn1 (stereo unspecified)	5.2
CCCCOc1ccc2c(=O)c(-c3cc(C(=O)OC)oc3C)c(C(F)(F)F)oc2c1C	-108.0*
FC(F)(F)CCc1ccnc(-c2cccc3cccnc23)n1	15.3
CC(C)CN(C[C@@H](O)[C@H](Cc1ccccc1)NC(=O)O[C@H]1CO[C@H]2OCC[C@H]21)S(=O)(=O)c1ccc(N)cc1	-72.1*
SMILES	Tg IFNy HTS
Cc1ccc(NC(=O)c2c(O)c3ccccc3n(-c3ccccc3)c2=O)c(C)c1	-11.1
CCN1CCN(c2ncc(-c3ccsc3)c(-c3cccnc3)n2)CC1	5.3
COc1cc(C(=O)N2CCC3(CC2)NC(=O)c2cc(C)ccc2N3C)cc(OC)c1OC	91.0
COc1cccc2c1C(=O)c1c(O)c3c(c(O)c1C2=O)C[C@@](O)(C(C)=O)C[C@@H]3O[C@H]1C[C@H](N)[C@H](O)[C@H](C)O1	-71.7*!
O=C(C[C@H]1C[C@@H]2CN(Cc3ccc(F)cc3)C[C@H]2O1)N1CCCCO1	-1.3
O=C(CCC1CCCO1)Nc1ncc(Cc2cccc(C(F)(F)F)c2)s1 (stereo unspecified)	-99.3*
Cc1ccsc1CN(C)c1ccc(-c2nccn2C)nn1	219.6
O=C(c1ccc(C(F)(F)F)cc1)N1CCN(S(=O)(=O)c2cc3c4c(c2)CCN4C(=O)CC3)CC1	-51.6
CCC(CC)NC(=O)c1ccc2nnc(C3CN(C(C)=O)CCN3C)n2c1 (stereo unspecified)	-4.2
Cc1nc(NCCN2CCCCC2CO)cc(C(C)C)n1 (stereo unspecified)	-39.9
CCSc1nc(CC(=O)NCc2cnc(C)cn2)cs1	56.2
c1coc(CNCC2Cn3nncc3CO2)c1 (stereo unspecified)	-16.1
C#CC1(O)CCC2C3CCC4=Cc5oncc5CC4(C)C3CCC21C (stereo unspecified)	-86.5*
Cc1cccc(S(=O)(=O)N[C@H]2CC[C@@H](CCNC(=O)Nc3cc(F)ccc3F)O[C@@H]2CO)c1	-41.3
CC(C)c1cc(C(=O)N2C[C@@H](C(=O)NC(C)(C)C)[C@@]3(Cc4ccccc4C(=O)N3)C2)no1	-7.8
O=C1CSC(=O)N1CCS(=O)(=O)c1ccc(Cl)cc1	-1.5
C[C@@H](Oc1cc(-c2cnn(C3CCNCC3)c2)cnc1N)c1c(Cl)ccc(F)c1Cl	-77.5*
O=C(c1ccco1)N1C[C@@H]2COC[C@@]2(Cc2nnc(C3CC3)o2)C1	4.5
c1ccc(Cn2cc3c(n2)C(CNCc2ccco2)OCC3)nc1 (stereo unspecified)	-20.1
Cc1[nH]c2ccc(CNC(=O)Cn3ccnc3C(C)C)cc2c1C	-1.0
C[C@H](Oc1cc(-c2cnn(C3CCNCC3)c2)cnc1N)c1c(Cl)ccc(F)c1Cl	2.7
Cc1ccc(-c2nnc(-c3nc(NCCC4=CCCCC4)c4ccccc4n3)o2)cc1	i
Cc1ccc(SC(=O)c2cc(C)n(-c3c(Cl)cc(Cl)cc3Cl)n2)cc1	-100.0*
CN1CCC(Cc2noc(CCc3ccc4c(c3)OCO4)n2)CC1	0.1
CCCCCCCCCCCC1C(=O)C(=O)CC(=O)C1=O	-81.7*!
SMILES	Tg IFNy HTS
Cc1ccc(Oc2ccc(CNC(=O)c3c(-c4ccncc4)noc3C)cc2)cc1	-84.1*
CCN1c2ccccc2C(=O)NC12CCN(C(=O)c1ccc3c(c1)OCO3)CC2	59.1
COc1ncc(-c2ccc3nccc(-c4ccnnc4)c3c2)cc1NS(=O)(=O)c1ccc(F)cc1F	-77.6*
COc1ccc2c3c(n(C)c2c1)[C@H](CO)N(Cc1ccncc1)CC31CN(C(=O)C2CCCCC2)C1	-50.5
C=CCn1c(=O)c(C(=O)NCc2cccnc2)c(O)c2cc(OC)c(OC)cc21	45.6
O=C1OCCN1/N=C/c1ccc([N+](=O)[O-])o1	-19.1
CC(C)CC(=O)N1CCC[C@]2(C(=O)N3CCOCC3)CN(Cc3cnn(C)c3)C[C@H]2C1	2.1
O=C(NC(NC(=S)Nc1ccc(F)c([N+](=O)[O-])c1)C(Cl)(Cl)Cl)C(c1ccccc1)c1ccccc1 (stereo unspecified)	-81.1*
Cc1cccc(NC(=O)c2nnn(Cc3nc(-c4ccc(Cl)cc4)oc3C)c2C)c1C	-3.8
Cc1ccc(NC(=O)NCC2CCCN(Cc3ccncc3)C2)cc1 (stereo unspecified)	9.7
COCc1cc(CNC(=O)c2cc(C)nc3cc(F)ccc23)[nH]n1	-10.2
CC(=O)Nc1cccc(C(=O)N(Cc2ccsc2)CC(C)C)c1	-79.4*
Cc1ccc2c(C)c(C(=O)N3CCC4(CN(C)C(=O)O4)C3)oc2c1 (stereo unspecified)	3.7
COc1ccc(-c2nc(CCNC(=O)c3ccccc3C(F)(F)F)cs2)cc1	i
O=S1(=O)C=CC(Cc2n[nH]c(Cc3ccccc3)n2)C1 (stereo unspecified)	2.1
CCOc1cccc(C2c3[nH]c4ccccc4c3CCN2C(=O)CCC2CCCC2)c1 (stereo unspecified)	125.1
Cc1ccccc1C(CNC1CCN(C(=O)c2ccccc2)CC1)N(C)C (stereo unspecified)	55.9
C[C@H](CO)N1C[C@H](C)[C@@H](CN(C)Cc2ccc(Oc3ccccc3)cc2)OCc2ccccc2-c2ccccc2C1=O	-43.0
